Test results as given in the supplement of paper PMC4894684.
Counter-ions that a name gives are not always drawn. ± gives the standard deviation of the averaged measurements. About 15 (2%) of roughly 1,000 compounds showed an effect of 50% or more. For the sample, strong results were picked, then their nearest neighbours and some compounds at random.

The compounds below were run on HFF (assay: uninfected host cell viability relative to vehicle control; higher = less host cell toxicity). Details: 5 µM; 72 h; oxygen 21 %.
CN(Cc1ccccc1)C(=O)[C@H](Cc1ccc2ccccc2c1)NC(=O)[C@@H]1C[C@@H](O)CN1C(=O)c1cn(C)c2ccccc12 was tested, and the “uninfected host cell viability” value was 83.97 ± 0.68%.
For COc1ccc(NC(=O)c2cc(OCCCN(C)C)nn2Cc2ccccc2)cc1 [CFM 1571 hydrochloride], the “uninfected host cell viability” value was 81.7 ± 2%.
In the case of Nc1[nH]nc2nnc(-c3c(-c4ccccc4)nn4ccccc34)cc12, the “uninfected host cell viability” value is reported as 94.685 ± 0.091%.
With Cc1c(C(=O)N(C)C2CCCCC2)sc2nc3ccc(N)cc3n12 the “uninfected host cell viability” value was 83.6 ± 2.2%.
CCCCc1nn(-c2ccccc2C(F)(F)F)c(=O)n1Cc1ccc(-c2ccccc2S(=O)(=O)NC(=O)c2sccc2C)cc1 was tested, and the “uninfected host cell viability” value was 84.8 ± 3.6%.
In the case of Cn1cnnc1Sc1c([N+](=O)[O-])ncn1C, the “uninfected host cell viability” value is reported as 89.361 ± 0.008%.
In the case of Cc1ccccc1N1CCN(S(=O)(=O)C[C@]23CC[C@H](C[C@@H]2NC(=O)[C@@H](N)CCS(C)(=O)=O)C3(C)C)CC1 [L-368,899 hydrochloride], the “uninfected host cell viability” value is reported as 87.07 ± 0.83%.
With Nc1ccc(-c2cccc3c(=O)cc(N4CCOCC4)oc23)cc1 the “uninfected host cell viability” value was 77 ± 0.83%.
With O=C1c2ccccc2C(Cc2ccnc(F)c2)(Cc2ccnc(F)c2)c2ccccc21 the “uninfected host cell viability” value was 90.8 ± 1.9%.
In the case of Oc1nc(-c2ccc(C(F)(F)F)cc2)nc2c1CSCC2, the “uninfected host cell viability” value is reported as 83.2 ± 2.4%.
With Clc1ccccc1CNCC1CCC(CNCc2ccccc2Cl)CC1 (configuration not stated) the “uninfected host cell viability” value was 83.3 ± 1.1%.
In the case of COCC(=O)O[C@]1(CCN(C)CCCc2nc3ccccc3[nH]2)CCc2cc(F)ccc2[C@@H]1C(C)C [Mibefradil dihydrochloride], the “uninfected host cell viability” value is reported as 79.7 ± 4.6%.
With CC(C)[C@H]1c2ccc(F)cc2CC[C@@]1(CCN(C)CCCc1nc2ccccc2[nH]1)OC(=O)C1CC1 [NNC 55-0396 dihydrochloride] the “uninfected host cell viability” value was 15.68 ± 0.031%.
With COC(=O)C1=C(C)NC(C)=C([N+](=O)[O-])[C@H]1c1ccccc1C(F)(F)F the “uninfected host cell viability” value was 68.2 ± 1.7%.
For CC1(C)CCC(C)(C)c2cc(C3(c4ccc(C(=O)O)cc4)OCCO3)ccc21, the “uninfected host cell viability” value was 93.1 ± 2.3%.
In the case of COC(=O)C1=C(C)NC(C)=C(C(=O)NCCCN2CCC(c3ccccc3)(c3ccccc3)CC2)C1c1ccc([N+](=O)[O-])cc1 (configuration not stated), the “uninfected host cell viability” value is reported as 81.9 ± 1.8%.
In the case of O=C(O)Cc1cccc(OCCCN(Cc2cccc(C(F)(F)F)c2Cl)CC(c2ccccc2)c2ccccc2)c1 [GW 3965 hydrochloride], the “uninfected host cell viability” value is reported as 99.5 ± 3.2%.
With O=C(O)C=C1CCCc2ccccc2C1O (configuration not stated) the “uninfected host cell viability” value was 83.32 ± 0.084%.
COc1cc2ncn(-c3cc(OCc4ccccc4C(F)(F)F)c(C(N)=O)s3)c2cc1OC was tested, and the “uninfected host cell viability” value was 83.8 ± 1.1%.
With CC(C)[C@H](NS(=O)(=O)c1ccc(-c2ccc(Br)cc2)cc1)C(=O)O the “uninfected host cell viability” value was 87.2 ± 2.2%.
For Cc1cc(/C(=C/Nc2ccc(Cl)cc2)C(=O)Nc2ccc(Cl)cc2)on1, the “uninfected host cell viability” value was 86.9 ± 4.8%.
With Cc1cc(NC(=O)Nc2ccc(N(C)C)cc2)c2cc(F)cc(F)c2n1 the “uninfected host cell viability” value was 85.86 ± 0.3%.
With CN1CCC(Nc2ncc3ncnc(Nc4ccc(F)c(Cl)c4)c3n2)CC1 [BIBX 1382 dihydrochloride] the “uninfected host cell viability” value was 80.7 ± 2.1%.
CCc1cc2c(c(CC)n1)CCC(=O)N2Cc1ccc(-c2ccccc2-c2nn[nH]n2)cc1 [ZD 7155 hydrochloride] was tested, and the “uninfected host cell viability” value was 94.11 ± 0.49%.
In the case of O=C1c2ccccc2S(=O)(=O)N1CCCCN1CCN(c2ncccn2)CC1 [Ipsapirone], the “uninfected host cell viability” value is reported as 87.04 ± 0.35%.
In the case of CC(C)c1ccc(C(=O)c2cccs2)c(SCCCCCCCCN(C)C)n1, the “uninfected host cell viability” value is reported as 74.54 ± 0.56%.
For COc1cc(NC(=O)c2ccccn2)ccc1Cl, the “uninfected host cell viability” value was 95.9 ± 2.8%.
In the case of O=C(O)c1ccc(-c2c[nH]c3ncc(-c4ccccc4)cc23)cc1C1CCCC1, the “uninfected host cell viability” value is reported as 109 ± 2.2%.
With COC(=O)C1=C(C)NC(C)=C(C(=O)OC(C)C)C1c1cccc2nonc12 (configuration not stated) [Isradipine] the “uninfected host cell viability” value was 104 ± 7.9%.
In the case of C[C@H](NC[C@H](O)CP(=O)(O)CC1CCCCC1)c1ccc(Cl)c(Cl)c1, the “uninfected host cell viability” value is reported as 84.83 ± 0.31%.
Cc1c(C(=O)NN2CCOCC2)nn(-c2ccc(Cl)cc2Cl)c1-c1ccc(I)cc1 was tested, and the “uninfected host cell viability” value was 90.8 ± 2.4%.
With CCCCCCCCCCCC1=C(O)C(=O)C=C(O)C1=O [Embelin] the “uninfected host cell viability” value was 83.69 ± 0.49%.
In the case of CCCCC/N=c1\ccn(Cc2ccccc2)c2ccccc12, the “uninfected host cell viability” value is reported as 83.1 ± 2.5%.
With COc1ccc(NS(=O)(=O)c2ccc(I)cc2)cc1N1CCN(C)CC1 the “uninfected host cell viability” value was 81.6 ± 2.9%.
With CCS(=O)(=O)N(C)[C@H]1c2cc(C#N)ccc2OC(C)(C)[C@@H]1O (racemic) [Chromanol 293B] the “uninfected host cell viability” value was 91.3 ± 6.7%.
With O=[N+]([O-])c1cc(Cl)ccc1S(=O)(=O)N1CCN(Cc2ccccc2)CC1 the “uninfected host cell viability” value was 98.8 ± 3.2%.
With c1cc2c3c(c1)c1c(n3CCNC2)CCCC1 [WAY 629 hydrochloride] the “uninfected host cell viability” value was 89.6 ± 5.6%.
In the case of CCC(=O)NC[C@H](Cc1ccc(OCCc2nc(-c3ccccc3)oc2C)cc1)N/C(C)=C\C(=O)c1ccc(C(F)(F)F)cc1, the “uninfected host cell viability” value is reported as 102 ± 1.4%.
CCCCN1CCC(CCC(=O)c2cc(Cl)c(N)cc2OC)CC1 was tested, and the “uninfected host cell viability” value was 85.2 ± 6.5%.
In the case of CCCCC1CCC(c2nc(-c3ccncc3)no2)CC1 (configuration not stated), the “uninfected host cell viability” value is reported as 102 ± 3.9%.
With O=C1CC2(CCCC2)CC(=O)N1CCNCC1COc2ccccc2O1 (configuration not stated) the “uninfected host cell viability” value was 85.64 ± 0.64%.
Nc1nc(NCC2CCC(CNS(=O)(=O)c3cccc4ccccc34)CC2)nc2ccccc12 (configuration not stated) was tested, and the “uninfected host cell viability” value was 58.6 ± 2.7%.
For O=C1NC(=O)c2cc(Nc3ccc(F)cc3)c(Nc3ccc(F)cc3)cc21, the “uninfected host cell viability” value was 86.353 ± 0.013%.
For CCC(=O)OCN1C(=O)C=CC1=O, the “uninfected host cell viability” value was 90.82 ± 0.35%.
With Cn1cc(/C=C2\C(=O)Nc3cccnc32)c2ccccc21 the “uninfected host cell viability” value was 67.8 ± 1.2%.
For O=C1C(Cl)=C(NCCN2CCOCC2)C(=O)c2ncccc21, the “uninfected host cell viability” value was 34.44 ± 0.16%.
With COc1ccc(-c2nc(-c3ccc(-c4cccc(Cl)c4)o3)[nH]c2-c2ccc(OC)cc2)cc1 [Neurodazine] the “uninfected host cell viability” value was 80.3 ± 5.1%.
With COC(=O)c1sccc1S(=O)(=O)Nc1ccc(Nc2ccccc2)cc1OC the “uninfected host cell viability” value was 77.8 ± 0.79%.
In the case of CCn1c(=O)[nH]c2ccccc21, the “uninfected host cell viability” value is reported as 95.8 ± 5.6%.
With CCCCCCNC(=O)Nc1ccc(S(=O)(=O)Nc2ccc(CCNC[C@H](O)COc3ccc(O)cc3)cc2)cc1 the “uninfected host cell viability” value was 83.4 ± 2.5%.
For CCN(CC)c1ccc(/C=N/NC(=O)c2ccc(O)cc2)cc1, the “uninfected host cell viability” value was 86.7 ± 5.1%.
In the case of CCOc1cc(CC(=O)N[C@@H](CC(C)C)c2ccccc2N2CCCCC2)ccc1C(=O)O [Repaglinide], the “uninfected host cell viability” value is reported as 93.7 ± 2.1%.
Nc1nc2c(cnn2CCc2ccccc2)c2nc(-c3ccco3)nn12 was tested, and the “uninfected host cell viability” value was 96.8 ± 2.3%.
In the case of O/N=C/c1ccc(-c2ccc(O)c(F)c2)c(Cl)c1O, the “uninfected host cell viability” value is reported as 91.86 ± 0.49%.
In the case of CC[N+](C)(CC)CC(=O)Nc1c(C)cccc1C [N-Methyllidocaine iodide], the “uninfected host cell viability” value is reported as 87.9 ± 3.1%.
O=C(Nc1ccccc1)C12CC1C(=NO)c1ccccc1O2 (configuration not stated) was tested, and the “uninfected host cell viability” value was 96.71 ± 0.12%.
In the case of CCCCCCCCCCCCCCCC(=O)O[C@H](CC(=O)O)C[N+](C)(C)C (racemic) [(±)-Palmitoylcarnitine chloride], the “uninfected host cell viability” value is reported as 89.8 ± 4.6%.
COCCNC(=O)COc1ccc(OCCNC[C@H](O)COc2ccccc2)cc1 [ZD 7114 hydrochloride] was tested, and the “uninfected host cell viability” value was 83.8 ± 2.3%.
With C[C@@H](CN1CCC(n2c(=O)[nH]c3cc(Cl)ccc32)CC1)NC(=O)c1ccc2ccccc2c1 the “uninfected host cell viability” value was 94.4 ± 5.7%.
For CCC(=O)NC1Cc2ccccc2C(c2ccccc2)C1 (configuration not stated), the “uninfected host cell viability” value was 99.58 ± 0.97%.
With COc1ccc(Cl)cc1NC(=O)Nc1cc(C)nc2ccccc12 the “uninfected host cell viability” value was 70.73 ± 0.28%.
Nc1nc2c(ccc3ccccc32)s1 was tested, and the “uninfected host cell viability” value was 77.6 ± 1.3%.
For Cc1cc2nc3c(=O)[nH]c(=O)nc-3n(C)c2cc1C=O, the “uninfected host cell viability” value was 94 ± 2%.
For COC(=O)C1=C(C)NC(C)=C(C(=O)OCCCN2CCC(c3ccccc3)(c3ccccc3)CC2)[C@H]1c1cccc([N+](=O)[O-])c1 [(S)-(+)-Niguldipine hydrochloride], the “uninfected host cell viability” value was 76.95 ± 0.17%.
In the case of O=C(NCCCCN1CCN(c2cccc(Cl)c2Cl)CC1)c1ccc2c(c1)Cc1ccccc1-2, the “uninfected host cell viability” value is reported as 88.9 ± 4%.
NC(=O)CCCCn1ccc(NC(N)=NCC(F)(F)F)n1 was tested, and the “uninfected host cell viability” value was 85.9 ± 2.3%.
CCc1c2c(nc3ccc(O)cc13)-c1cc3c(c(=O)n1C2)COC(=O)[C@]3(O)CC was tested, and the “uninfected host cell viability” value was 77.3 ± 8.2%.
CC(=O)N(OCc1ccccc1)[C@H]1c2cc(C#N)ccc2OC(C)(C)[C@H]1O was tested, and the “uninfected host cell viability” value was 98.6 ± 2.8%.
In the case of O=C1NN(C(=O)Nc2ccc(Br)cc2)[C@@H](c2ccccc2)[C@@H]1c1ccccc1, the “uninfected host cell viability” value is reported as 91.67 ± 0.67%.
For c1ccc2oc(C3=NCCN3)cc2c1 [2-BFI hydrochloride], the “uninfected host cell viability” value was 84.5 ± 0.93%.
With Nc1c(Br)cc(Br)cc1CN[C@H]1CC[C@H](O)CC1 [Ambroxol hydrochloride] the “uninfected host cell viability” value was 83.8 ± 1.4%.
In the case of COC(=O)C[C@](O)(CCCC(C)(C)O)C(=O)O[C@@H]1C(OC)=C[C@]23CCCN2CCc2cc4c(cc2[C@H]13)OCO4 [Homoharringtonine], the “uninfected host cell viability” value is reported as 28.6 ± 2.8%.
In the case of NC(=O)N1C(=O)/C(=C(\O)c2cccs2)c2cc(Cl)ccc21 [Tenidap], the “uninfected host cell viability” value is reported as 89.1 ± 2%.
With CN(N=O)C(=O)N[C@@H](C=O)[C@@H](O)[C@H](O)[C@H](O)CO [Streptozocin] the “uninfected host cell viability” value was 86.9 ± 5.4%.
In the case of CCOC(=O)c1ccc(OC(=O)CCCCCNC(=N)N)cc1 [Gabexate mesylate], the “uninfected host cell viability” value is reported as 89.8 ± 11%.
In the case of CCc1ccc(OCc2ccccc2C(=O)Nc2ccc3nc(C)cc(N)c3c2)cc1, the “uninfected host cell viability” value is reported as 15 ± 0.61%.
CC(Cc1ccccc1)(NC(=O)CN)c1ccccc1 (configuration not stated) [Remacemide hydrochloride] was tested, and the “uninfected host cell viability” value was 85.5 ± 1.2%.
For CC(C)c1onc(-c2c(Cl)cccc2Cl)c1COc1ccc(/C=C/c2cccc(C(=O)O)c2)c(Cl)c1, the “uninfected host cell viability” value was 96.2 ± 2.9%.
For CS(=O)(=O)Nc1c(O)ccc2c1CCCC2C1=NCCN1 (configuration not stated), the “uninfected host cell viability” value was 84.9 ± 2.8%.
In the case of CC(O)(C(=O)Nc1ccc(S(=O)(=O)c2ccccc2)cc1)C(F)(F)F (configuration not stated), the “uninfected host cell viability” value is reported as 99.7 ± 2.5%.
Cc1cc(C)cc(C(=O)N(C)[C@H](Cc2ccc(-c3ccccc3)cc2)C(=O)N[C@@H](Cc2c[nH]c3ccccc23)C(=O)O)c1 was tested, and the “uninfected host cell viability” value was 83.95 ± 0.62%.
With Cn1cc(C2=C(c3ccc(Cl)cc3Cl)C(=O)NC2=O)c2ccccc21 the “uninfected host cell viability” value was 72.6 ± 4.2%.
COc1ccc(C(=O)Nc2sc3c(c2C(N)=O)CCCC3)cc1OC was tested, and the “uninfected host cell viability” value was 80.1 ± 2.9%.
With COC(=O)/C=C/c1cccc(N(Cc2ccc(-c3ccc(N(C)C)cc3)cc2)C(=O)C2CCCCC2)c1 [Fexaramine] the “uninfected host cell viability” value was 96 ± 2.3%.
In the case of CC(C)n1nnc2cc(C(=O)O)ccc21, the “uninfected host cell viability” value is reported as 100 ± 2.3%.
N[C@H](C(=O)O)c1ccc(O)c(C(=O)O)c1 [(S)-3-Carboxy-4-hydroxyphenylglycine] was tested, and the “uninfected host cell viability” value was 83.1 ± 0.11%.
For COc1ccc2cccc(N3CCN(CCNC(=O)c4ccc(F)cc4)CC3)c2c1, the “uninfected host cell viability” value was 82.7 ± 4%.
